PubChem BioAssay
For some of these results: Potency and affinity values are given separately. Activity calls are given as the source filed them. Unless noted, no rule for the calls is given here.

Key:
[1] = antimalarial activity against Dd2 strain (AID 2302;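 active = growth inhibition above 50% at the single 2 µM test dose, taken to imply half-maximal potency below 2 µM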;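 also: 0% = DMSO untreated growth and 100% = chloroquine plus artemisinin killed control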); conditions: P. falciparum Dd2 in RBCs, LDH growth readout, 72 h; at 2 µM; stronger effect = higher value
[2] = HepG2 cytotoxicity, primary screen, cytotoxicity control for P. falciparum antimalarial project, cell-based, ATP luminescence (AID 2303;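 active = inhibition above 50%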;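 also: 0% = DMSO wells and 100% = digitonin-killed cells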); conditions: HepG2 viability, 24-48 h, at 10 µM, stronger effect = higher value
[3] = target: L-lactate dehydrogenase (Plasmodium falciparum (isolate CDC / Honduras)) (UniProt Q27743); assay: PfLDH activity inhibition – cell lysate, 3D7 strain, counter-screen for P. falciparum growth inhibition project (AID 2304);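 also: 0% = vehicle and 100% = reference inhibitor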; conditions: P. falciparum 3D7 crude extract, LDH APAD/NBT absorbance; at 2 µM; stronger effect = higher value
[4] = inhibition of 3D7 malaria parasite growth – strain 3D7 (AID 2306);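 also: 0% = DMSO wells and 100% = chloroquine plus artemisinin control wells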; conditions: P. falciparum 3D7 erythrocytic growth, LDH absorbance, 72 h; at 2 µM; stronger effect = higher value
[5] = target: Calcium-dependent protein kinase 1 (Plasmodium falciparum (isolate 3D7)) (UniProt P62344); assay: PfCDPK1 kinase inhibitors, biochemical, TCAMS library (AID 1159585; cut-off not given, nearly all actives have IC50 up to about 0.98 µM;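 also: inhibitors leave more ATP so luminescence rises with inhibition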); conditions: recombinant PfCDPK1, Kinase-Glo ATP depletion luminescence
[6] = target: Plasmodium falciparum protein kinase 6 (PK6, PF3D7_1337100) (UniProt Q8IDW1); assay: PfPK6 kinase inhibitors, biochemical, TCAMS library (AID 1159586); conditions: recombinant PfPK6, Kinase-Glo ATP depletion luminescence
[7] = target: Protein kinase 7 (PK7), Plasmodium falciparum 3D7 (PF3D7_0213400) (UniProt Q7YTF7); assay: inhibition of Plasmodium PK7 catalytic activity – biochemical, TCAMS antimalarial set, Kinase-Glo luminescence (AID 1159587); conditions: recombinant PfPK7, Kinase-Glo ATP depletion luminescence
[8] = target: Calcium-dependent protein kinase 4 (Plasmodium falciparum (isolate 3D7)) (UniProt Q8IBS5); assay: PfCDPK4 kinase inhibitors, biochemical, TCAMS library (AID 1159588; cut-off not given, nearly all actives have IC50 up to about 0.91 µM); conditions: recombinant PfCDPK4, Kinase-Glo ATP depletion luminescence
Calcium-dependent protein kinase 4 (Plasmodium falciparum (isolate 3D7)), sequence (Q8IBS5 whole entry, looked up): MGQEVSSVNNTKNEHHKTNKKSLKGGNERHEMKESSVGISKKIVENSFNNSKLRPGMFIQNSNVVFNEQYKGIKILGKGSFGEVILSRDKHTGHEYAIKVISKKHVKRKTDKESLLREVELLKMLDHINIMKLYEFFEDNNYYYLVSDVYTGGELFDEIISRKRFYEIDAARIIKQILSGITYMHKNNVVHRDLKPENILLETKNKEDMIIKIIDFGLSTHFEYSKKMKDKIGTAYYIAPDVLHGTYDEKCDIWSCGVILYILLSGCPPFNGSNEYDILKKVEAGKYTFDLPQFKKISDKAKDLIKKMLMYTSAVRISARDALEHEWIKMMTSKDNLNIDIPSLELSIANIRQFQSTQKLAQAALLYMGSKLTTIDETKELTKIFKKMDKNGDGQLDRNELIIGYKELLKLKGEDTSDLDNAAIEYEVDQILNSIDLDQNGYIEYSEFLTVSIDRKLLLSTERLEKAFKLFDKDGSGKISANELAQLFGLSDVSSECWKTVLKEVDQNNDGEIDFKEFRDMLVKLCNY

L-lactate dehydrogenase (Plasmodium falciparum (isolate CDC / Honduras)), sequence (Q27743 whole entry, looked up): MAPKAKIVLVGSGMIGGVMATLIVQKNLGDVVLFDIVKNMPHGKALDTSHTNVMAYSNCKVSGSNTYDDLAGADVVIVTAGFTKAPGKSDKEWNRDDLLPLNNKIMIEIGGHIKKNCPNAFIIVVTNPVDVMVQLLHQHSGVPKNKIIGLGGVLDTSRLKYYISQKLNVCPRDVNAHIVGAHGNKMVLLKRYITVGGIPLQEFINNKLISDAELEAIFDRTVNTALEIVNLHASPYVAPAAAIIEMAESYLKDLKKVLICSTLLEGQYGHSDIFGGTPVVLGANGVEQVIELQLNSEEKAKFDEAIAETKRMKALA
Plasmodium falciparum protein kinase 6 (PK6, PF3D7_1337100), sequence (Q8IDW1 1-305): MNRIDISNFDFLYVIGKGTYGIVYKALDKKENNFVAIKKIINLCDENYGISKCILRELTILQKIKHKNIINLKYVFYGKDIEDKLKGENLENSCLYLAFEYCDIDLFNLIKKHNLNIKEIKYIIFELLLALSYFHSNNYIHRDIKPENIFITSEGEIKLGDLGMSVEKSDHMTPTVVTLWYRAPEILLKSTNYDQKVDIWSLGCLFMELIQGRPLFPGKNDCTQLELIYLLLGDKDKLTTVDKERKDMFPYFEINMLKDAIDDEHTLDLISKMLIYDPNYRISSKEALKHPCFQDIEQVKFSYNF
Calcium-dependent protein kinase 1 (Plasmodium falciparum (isolate 3D7)), sequence (P62344 whole entry, looked up): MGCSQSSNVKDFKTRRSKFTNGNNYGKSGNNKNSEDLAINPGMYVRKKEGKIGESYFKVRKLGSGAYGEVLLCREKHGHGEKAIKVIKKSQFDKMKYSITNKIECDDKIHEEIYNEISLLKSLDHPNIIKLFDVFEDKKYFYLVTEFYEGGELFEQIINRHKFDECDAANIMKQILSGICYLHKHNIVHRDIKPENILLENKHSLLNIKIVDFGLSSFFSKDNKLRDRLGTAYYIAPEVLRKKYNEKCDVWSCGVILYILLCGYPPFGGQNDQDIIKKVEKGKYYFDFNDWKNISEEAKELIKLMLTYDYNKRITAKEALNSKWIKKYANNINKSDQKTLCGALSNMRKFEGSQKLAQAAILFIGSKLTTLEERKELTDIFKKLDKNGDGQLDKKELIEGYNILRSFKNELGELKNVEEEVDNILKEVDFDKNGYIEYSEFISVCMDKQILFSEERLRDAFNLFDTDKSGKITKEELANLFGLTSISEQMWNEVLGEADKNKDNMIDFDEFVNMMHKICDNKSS
Protein kinase 7 (PK7), Plasmodium falciparum 3D7 (PF3D7_0213400), sequence (Q7YTF7 1-343): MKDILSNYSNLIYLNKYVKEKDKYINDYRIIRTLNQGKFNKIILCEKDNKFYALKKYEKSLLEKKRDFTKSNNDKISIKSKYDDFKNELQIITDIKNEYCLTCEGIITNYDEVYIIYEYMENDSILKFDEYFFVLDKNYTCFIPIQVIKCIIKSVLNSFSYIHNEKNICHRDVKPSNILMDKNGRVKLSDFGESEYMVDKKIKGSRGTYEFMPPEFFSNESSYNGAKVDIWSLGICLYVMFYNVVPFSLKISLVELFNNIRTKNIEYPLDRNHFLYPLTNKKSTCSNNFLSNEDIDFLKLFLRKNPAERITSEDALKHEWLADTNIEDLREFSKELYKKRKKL

Cc1cccc2[nH]c(-c3ccc(-c4ccc(CN5CCN(CCC#N)CC5)cc4)cc3)nc12
inactive: growth inhibition [1] 27% | inhibition [2] 48% | inhibition [3] 0% | outcome [5] | outcome [6] | outcome [7] | outcome [8]
active: growth inhibition [4] 91%

NC(N)=NCCCCN(Cc1ccccc1)c1ccccc1
inactive: inhibition [2] -4% | inhibition [3] -4% | outcome [5] | outcome [6] | outcome [7] | outcome [8]
active: growth inhibition [1] 98% | growth inhibition [4] 100%

C[C@@H]1CN(c2cccc3c2nc(-c2cncc(C#N)c2)n3CCNCc2ccccc2)C[C@H](C)O1
inactive: growth inhibition [1] 9% | inhibition [2] -5% | inhibition [3] 5% | outcome [5] | outcome [6] | outcome [7] | outcome [8]
active: growth inhibition [4] 83%

Cc1cccc2[nH]c(-c3ccc(-c4cccc(NC(=O)c5ccncc5)c4)cc3)nc12
active: growth inhibition [4] 98%
inactive: growth inhibition [1] 8% | inhibition [2] 46% | inhibition [3] -7% | outcome [5] | outcome [6] | outcome [7] | outcome [8]

Nc1ncc(-c2ccc(F)cc2)c2ccc(-c3cccc(F)c3)cc12
active: growth inhibition [1] 89% | growth inhibition [4] 99%
inactive: inhibition [2] 34% | inhibition [3] 3% | outcome [5] | outcome [6] | outcome [7] | outcome [8]

Cc1ccc(-c2ccc(Cl)cc2Oc2cnc(N)nc2N)o1
active: growth inhibition [4] 102%
inactive: growth inhibition [1] 3% | inhibition [2] 15% | inhibition [3] -2% | outcome [5] | outcome [6] | outcome [7] | outcome [8]

Cc1cc(N(C)C)nc(Nc2ccc(NC(=O)c3c(F)cccc3F)cc2)n1
inactive: growth inhibition [1] 45% | inhibition [3] -1% | outcome [5] | outcome [6] | outcome [7] | outcome [8]
active: inhibition [2] 50% | growth inhibition [4] 94%

COc1ccc(CNC2Cc3ccccc3C2)cc1-c1ccc(S(=O)(=O)NCCN2CCCC2)s1
inactive: inhibition [3] 4% | outcome [5] | outcome [6] | outcome [7] | outcome [8]
active: growth inhibition [1] 100% | inhibition [2] 89% | growth inhibition [4] 101%

COc1ccc(-c2ccc(CN(C)C3CCC(NC(=O)c4cc5ccccc5[nH]4)CC3)cc2)cn1 (stereo not drawn)
inactive: growth inhibition [1] 2% | inhibition [2] 31% | inhibition [3] -1% | outcome [5] | outcome [6] | outcome [7] | outcome [8]
active: growth inhibition [4] 88%

CC(=O)Nc1ccc(CN2CCN(C(c3ccc(F)cc3)c3ccc(F)cc3)CC2)cc1
inactive: inhibition [2] 4% | inhibition [3] 0% | outcome [5] | outcome [6] | outcome [7] | outcome [8]
active: growth inhibition [1] 79% | growth inhibition [4] 93%

CN1CCC(N2CCN(Cc3ccc(-c4ccc(-c5nc6ccc(F)cc6[nH]5)s4)cc3)CC2)CC1
inactive: inhibition [3] 3% | outcome [5] | outcome [6] | outcome [7] | outcome [8]
active: growth inhibition [1] 100% | inhibition [2] 62% | growth inhibition [4] 100%

N#Cc1cccc(NC(=O)Nc2ccc3c(c2)CCN(C2CCC2)CC3)c1
inactive: growth inhibition [1] 26% | inhibition [2] 22% | inhibition [3] -3% | outcome [5] | outcome [6] | outcome [7] | outcome [8]
active: growth inhibition [4] 91%

CC(=O)c1ccc(NC(=O)Nc2ccc(N(C)c3ccnc(NC4CC4)n3)cc2)cc1
active: growth inhibition [1] 60% | inhibition [2] 59% | growth inhibition [4] 100%
inactive: inhibition [3] 1% | outcome [5] | outcome [6] | outcome [7] | outcome [8]

CN(C)Cc1cccc(-c2ccc(NC(=O)c3ccc4c(=O)n(CC5CCCO5)cnc4c3)cc2)c1 (stereo not drawn)
inactive: growth inhibition [1] 14% | inhibition [2] 28% | inhibition [3] 0% | outcome [5] | outcome [6] | outcome [7] | outcome [8]
active: growth inhibition [4] 97%

CN(C)CC(O)C(c1ccccc1)c1cccc(Br)c1 (stereo not drawn)
inactive: growth inhibition [1] 9% | inhibition [2] 22% | inhibition [3] -8% | outcome [5] | outcome [6] | outcome [7] | outcome [8]
active: growth inhibition [4] 98%

CCOc1cc(CC)ccc1C1CCN(CCCCNC(=O)c2ccc(NC(=O)c3ccc(C#N)cc3)cc2)CC1
active: growth inhibition [1] 50% | inhibition [2] 55% | growth inhibition [4] 91%
inactive: inhibition [3] -1% | outcome [5] | outcome [6] | outcome [7] | outcome [8]

COc1ccc2nccc([C@@H](O)CN3CCC(NCc4ccc5c(c4)NC(=O)C(C)(C)O5)CC3)c2c1
active: growth inhibition [1] 70% | growth inhibition [4] 100%
inactive: inhibition [2] 6% | inhibition [3] 3% | outcome [5] | outcome [6] | outcome [7] | outcome [8]

Nc1nc(N)c2cc(C#Cc3ccc(-c4ccccc4)cc3)ccc2n1
inactive: growth inhibition [1] 3% | inhibition [2] 20% | inhibition [3] 0% | outcome [5] | outcome [6] | outcome [7] | outcome [8]
active: growth inhibition [4] 94%

Cc1cc(O)c(CN(C)Cc2ccc(N(C)C)cc2)cc1C(C)C
inactive: inhibition [2] 3% | inhibition [3] -1% | outcome [5] | outcome [6] | outcome [7] | outcome [8]
active: growth inhibition [1] 98% | growth inhibition [4] 100%

Cc1[nH]c(C)c(-c2ccc(-c3ccccc3F)nc2)c(=O)c1Cl
active: growth inhibition [1] 97% | growth inhibition [4] 97%
inactive: inhibition [2] 7% | inhibition [3] 6% | outcome [5] | outcome [6] | outcome [7] | outcome [8]

COCCNC(=O)c1ccc(OC2CCN(CC(C)=Cc3ccccc3)CC2)c(Cl)c1
active: growth inhibition [1] 95% | growth inhibition [4] 94%
inactive: inhibition [2] 18% | inhibition [3] 2% | outcome [5] | outcome [6] | outcome [7] | outcome [8]

O=C(Nc1ccc(Cl)c(C(F)(F)F)c1)c1ccc(C(=O)Nc2ccc(Cl)c(C(F)(F)F)c2)cc1
inactive: growth inhibition [1] 27% | inhibition [2] 9% | inhibition [3] -2% | outcome [5] | outcome [6] | outcome [7] | outcome [8]
active: growth inhibition [4] 88%

COc1cccc(CN2CCCC(OC(c3ccccc3)c3ccccc3)C2)c1O (stereo not drawn)
active: growth inhibition [1] 73% | growth inhibition [4] 90%
inactive: inhibition [2] 19% | inhibition [3] 0% | outcome [5] | outcome [6] | outcome [7] | outcome [8]

N#Cc1ccc(N[C@@H](CC2CCCCC2)C(=O)Nc2ccc(-c3ccccc3)cc2)c2ccccc12
active: growth inhibition [1] 99% | growth inhibition [4] 100%
inactive: inhibition [2] 34% | inhibition [3] -8% | outcome [5] | outcome [6] | outcome [7] | outcome [8]

NC1=NC2(CCCC2)N(c2ccc(Cl)cc2)C(N)=N1
inactive: growth inhibition [1] -1% | inhibition [2] -8% | inhibition [3] -6% | outcome [5] | outcome [6] | outcome [7] | outcome [8]
active: growth inhibition [4] 97%

O=C(C=Cc1ccc(Cl)c(Cl)c1)NCCCCCN1CCC(CCNC(=O)C(c2ccccc2)c2ccccc2)CC1
active: inhibition [2] 61% | growth inhibition [4] 90%
inactive: growth inhibition [1] 43% | inhibition [3] 4% | outcome [5] | outcome [6] | outcome [7] | outcome [8]

CCOC(=O)N[C@@H]1CN[C@@H](C#Cc2cc3c(Nc4ccc(OCc5cccc(F)c5)c(Cl)c4)ncnc3s2)C1
active: growth inhibition [4] 86%
inactive: growth inhibition [1] 13% | inhibition [2] 8% | inhibition [3] -3% | outcome [5] | outcome [6] | outcome [7] | outcome [8]

Cc1cccc2[nH]c(-c3ccc(-c4cccc(CNCCCN5CCCC5=O)c4)cc3)nc12
active: growth inhibition [4] 96%
inactive: growth inhibition [1] 3% | inhibition [2] 6% | inhibition [3] -8% | outcome [5] | outcome [6] | outcome [7] | outcome [8]

O=C(Nc1ccc(C(F)(F)F)cc1)N[C@H]1CCN(CCCCCNC(=O)[C@@H]2C[C@H]2c2ccc(Cl)c(Cl)c2)C1
active: growth inhibition [4] 96%
inactive: growth inhibition [1] -1% | inhibition [2] 41% | inhibition [3] -2% | outcome [5] | outcome [6] | outcome [7] | outcome [8]

CCOC(=O)C(C#N)NC(=O)C=Cc1ccccc1 (stereo not drawn)
active: growth inhibition [4] 96%
inactive: growth inhibition [1] 9% | inhibition [2] -7% | inhibition [3] 6% | outcome [5] | outcome [6] | outcome [7] | outcome [8]

CCN1CCC(N(Cc2ccc(-c3ccc(C(F)(F)F)cc3)o2)C(=O)Cn2c(CCc3cccc(F)c3F)nc(=O)c3ccccc32)CC1
active: growth inhibition [1] 88% | growth inhibition [4] 91%
inactive: inhibition [2] 45% | inhibition [3] -1% | outcome [5] | outcome [6] | outcome [7] | outcome [8]

Cc1cc(C(=O)CN2C(=O)NC(C)(c3ccc4ccccc4c3)C2=O)c(C)n1Cc1ccco1 (stereo not drawn)
inactive: inhibition [2] 12% | inhibition [3] 1% | outcome [5] | outcome [6] | outcome [7] | outcome [8]
active: growth inhibition [1] 71% | growth inhibition [4] 97%

OCCN1CCN(Cc2ccc(-c3ccc(-c4nc5ccc(F)cc5[nH]4)cc3)cc2)CC1
active: growth inhibition [1] 99% | growth inhibition [4] 101%
inactive: inhibition [2] 33% | inhibition [3] -5% | outcome [5] | outcome [6] | outcome [7] | outcome [8]

C#C[C@H]1O[C@@H](n2cnc3c(Nc4cc(Br)cc(C(F)(F)F)c4)ncnc32)[C@H](O)[C@@H]1O
inactive: inhibition [2] 21% | inhibition [3] 4% | outcome [5] | outcome [6] | outcome [7] | outcome [8]
active: growth inhibition [1] 56% | growth inhibition [4] 94%

CC1(C)CC(=O)c2c(O)cc(OCc3ccncc3)cc2O1
inactive: growth inhibition [1] 47% | inhibition [3] -1% | outcome [5] | outcome [6] | outcome [7] | outcome [8]
active: inhibition [2] 80% | growth inhibition [4] 92%

COc1ccc2c(c1)[nH]c1c(/C=C/c3ccc([N+](=O)[O-])cc3)nccc12
active: growth inhibition [1] 63% | growth inhibition [4] 100%
inactive: inhibition [2] 4% | inhibition [3] 3% | outcome [5] | outcome [6] | outcome [7] | outcome [8]

COC(=O)CCn1c(C2CCN(CC3CCC(NC(=O)/C=C/c4ccc(Cl)c(Cl)c4)CC3)CC2)nc2ccccc21 (stereo not drawn)
inactive: growth inhibition [1] 10% | inhibition [2] 14% | inhibition [3] -2% | outcome [5] | outcome [6] | outcome [7] | outcome [8]
active: growth inhibition [4] 94%

CCN1CCC(NCc2ccc(-c3ccc(Cl)s3)cc2)CC1
inactive: growth inhibition [1] 23% | inhibition [2] 42% | inhibition [3] -4% | outcome [5] | outcome [6] | outcome [7] | outcome [8]
active: growth inhibition [4] 96%

COc1ccc2nccc(NN=Cc3ccc([N+](=O)[O-])cc3)c2c1
active: growth inhibition [1] 68% | growth inhibition [4] 100%
inactive: inhibition [2] 9% | inhibition [3] -2% | outcome [5] | outcome [6] | outcome [7] | outcome [8]

CN(C)CCCNCc1ccc(-c2ccc(CNCCc3ccccc3)cc2)cc1
active: growth inhibition [1] 87% | inhibition [2] 61% | growth inhibition [4] 100%
inactive: inhibition [3] 0% | outcome [5] | outcome [6] | outcome [7] | outcome [8]

N=C(N)c1ccc(NCc2cccc(C(=O)O)c2)cc1
active: growth inhibition [1] 79% | growth inhibition [4] 84%
inactive: inhibition [2] 7% | inhibition [3] -2% | outcome [5] | outcome [6] | outcome [7] | outcome [8]
